# Values joined by “and” are separate entries in the source; they are usually repeats but may differ in a detail not shown here. Identical values can stand only once. Active and inactive are the calls of the source.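 Rule for the calls, unless noted: active = compounds whose cell count with miR-34 switched on is under 0.7 times the count with it off; inactive = the rest.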
# Legend:
# [1] = suppressors of polyQ aggregation in yeast, 75Q-TubU reporter (AID 1593); conditions: Yeast 75Q polyglutamine aggregation reporter
# [2] = inhibitors of mitochondrial cytochrome c release, biochemical, purified mitochondria (AID 1603); conditions: stronger effect = lower value;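 note: mouse liver mitochondria challenged with calcium chloride; signal normalized to the plate average as 100%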
# [3] = inhibitors of polyQ protein aggregation (AID 1604); conditions: polyglutamine-induced protein aggregation inhibition assay; stronger effect = higher value; tested at 2.5 µM
# [4] = liver-stage malaria parasite growth inhibition, primary screen, cell-based, HepG2, luciferase luminescence, HepG2 viability (AID 624349; in the data active = parasite load remaining mostly below about 12%, no sharp cut-off; inactive = mostly above about 10%;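 note: 100% = mean of DMSO negative control wells on the same plate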); conditions: P. berghei liver stage in HepG2, luciferase luminescence, concentration not given here; parasite load remaining: stronger effect = lower value; viability: measured here: HepG2 viability without parasites
# [5] = stimulators of nuclear beta-catenin in C2C12, primary screen, imaging, WNT3A-conditioned medium, mouse C2C12, NPC library (AID 1117326; in the data active = nuclear beta-catenin stimulation mostly above about 4.2%, no sharp cut-off; inactive = mostly below about 10%); conditions: stronger effect = higher value
# [6] = stimulators of insulin release from INS-1E, primary screen, cell-based, 5 mM glucose, NPC library (AID 1117329;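 active = compound raises insulin release from rat beta cells at 5 mM glucose, no numeric limit stated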); conditions: rat INS-1E insulin secretion, at 10 µM, stronger effect = higher value
# [7] = growth inhibition of GSK3B-pretreated HCT116 cells – cell-based, CellTiter-Glo, 0.2 to 20 µM (AID 1117336;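 active = compounds lowering colon cancer cell viability after pretreatment blocking the GSK3B kinase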); conditions: HCT116 viability after GSK3B inhibitor, at 20 µM, stronger effect = higher value
# [8] = inhibition of endothelial tube formation, primary screen, imaging, VEGF stimulated, CD31 staining, tube area, NPC library (AID 1117340;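 active = compound that reduces growth-factor-driven endothelial tube area in a mixed cell culture, no cutoff stated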); conditions: VEGF-stimulated ADSC/ECFC co-culture, at 10 µM, stronger effect = higher value
# [9] = glucagon-like peptide 1 release enhancers, primary assay, NCI-H716 cell line, NPC library (AID 1117341;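 active = compound raises GLP1 secretion from the human gut endocrine cells, with no numeric limit stated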); conditions: NCI-H716 cells, at 10 µM, stronger effect = higher value
# [10] = HCT116 colon cancer cell growth inhibition, primary screen, CellTiter-Glo luminescence, NPC library (AID 1117342;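 active = compounds that lower survival of HCT116 colon cancer cells in the luminescence readout, no numeric limit stated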); conditions: at 20 µM (top of the series)
# [11] = CellTiter-Glo luminescent readout of SW480 viability loss, NPC library primary (AID 1117343;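 active = compounds that lower viability of the colon cancer cells in the luminescence readout, with no numeric limit stated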); conditions: CellTiter-Glo luminescence; at 20 µM (top of the series)
# [12] = decreased DLD-1 cellular survival, CellTiter-Glo luminescent readout, NPC compound collection, primary HTS (AID 1117346;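 active = compounds that lower survival of DLD-1 colon cancer cells in the luminescence readout, no cutoff given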); conditions: DLD-1 viability, CellTiter-Glo luminescence; at 20 µM (top of the series)
# [13] = differential killing of epithelial or mesenchymal cells, primary screen, imaging, PC-3E GFP, TEM4-18 mCherry, co-culture (AID 1345086;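 active = compounds killing one labelled cell type while sparing the other, by normalised counts and ratio limits, not self-fluorescent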;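 for all read-outs here: cells exposed to compound for 72 h before imaging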;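 for red/green cell ratio (normalised): normalised mesenchymal count divided by normalised epithelial count so high means epithelial killing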); conditions: imaging cell counts, at 1 µM; for red/green cell ratio (normalised): actives lie on both sides
# [14] = tested on: Aerobactin synthetase IucA (Klebsiella pneumoniae hvKP1); assay: Biochemical IucA enzyme inhibition primary screen of the Spectrum library (AID 1346200; call rule not given here;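 note: 100% = wells without compound and 0% = wells lacking enzyme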); conditions: malachite green pyrophosphate, A620, at 8 µM, stronger effect = lower value
# [15] = sensitizers of A549 cells to miR-34 induction, primary screen, imaging, A549 dox-inducible miR-34, nuclei and caspase counts (AID 1347080); conditions: A549 miR-34 inducible, Hoechst nuclei count, 48 h
# [16] = biological target: NAD(+) hydrolase SARM1 (Homo sapiens) (UniProt Q6SZW1); assay: SARM1 TIR NADase inhibitors, cell lysate, NAD-Glo luminescence (AID 1508614;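 active = compound whose remaining NAD level is above about 45 nM, limit read from the data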;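 note: higher remaining NAD means stronger inhibition of SARM1 NADase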); conditions: SAM-TIR HEK293T lysate NADase, at 1 µM, stronger effect = higher value
# Chain of NAD(+) hydrolase SARM1 (Homo sapiens) (Q6SZW1 whole entry, looked up): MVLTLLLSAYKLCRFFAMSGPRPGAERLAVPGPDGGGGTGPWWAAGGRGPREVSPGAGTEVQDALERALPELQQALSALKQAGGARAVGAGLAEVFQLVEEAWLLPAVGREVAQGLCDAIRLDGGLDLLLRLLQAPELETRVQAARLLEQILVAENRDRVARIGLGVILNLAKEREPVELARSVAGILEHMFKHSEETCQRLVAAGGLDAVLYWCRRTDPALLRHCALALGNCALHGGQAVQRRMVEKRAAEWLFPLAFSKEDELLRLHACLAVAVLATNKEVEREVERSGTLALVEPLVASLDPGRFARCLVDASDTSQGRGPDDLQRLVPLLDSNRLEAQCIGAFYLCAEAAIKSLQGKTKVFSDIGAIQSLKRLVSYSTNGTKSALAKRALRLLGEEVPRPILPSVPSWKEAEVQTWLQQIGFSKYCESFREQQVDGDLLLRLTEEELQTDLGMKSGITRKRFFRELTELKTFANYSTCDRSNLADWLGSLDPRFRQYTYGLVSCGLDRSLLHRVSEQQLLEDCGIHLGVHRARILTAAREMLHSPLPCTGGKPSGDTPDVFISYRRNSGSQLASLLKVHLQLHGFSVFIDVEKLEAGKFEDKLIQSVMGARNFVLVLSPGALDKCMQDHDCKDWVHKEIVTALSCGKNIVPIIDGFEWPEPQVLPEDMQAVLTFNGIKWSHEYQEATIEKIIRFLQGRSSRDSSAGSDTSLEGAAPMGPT
# [17] = viability rescue of complex I mutant cybrids, primary screen, cell-based, galactose medium, ATP luminescence (AID 1645843;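 active = z-score of at least 1.8 in each of two replicates, scored against plate mean and spread of sample wells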;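 note: positive z means more ATP and so rescue of galactose-driven cybrid death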); conditions: complex I mutant cybrid cells, 72 h, stronger effect = higher value
# [18] = survival rescue of mitochondrial mutant cells in low glucose, primary screen, MELAS cybrids, Rieske KO mouse fibroblasts, CellTiter-Glo (AID 1508586;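 active = mean z-score across replicates of 1.96 or higher in either the MELAS or the Rieske mutant cell line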;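 note: z relative to plate mean and SD of compound and empty wells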)
# [19] = biological target: Mitogen-activated protein kinase 7 (Homo sapiens) (UniProt Q13164); assay: ERK5 transactivation activators in reporter cells, primary screen, cell-based, HTS (AID 1508626;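 active = luciferase signal above three times the same-plate solvent-only control wells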;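 note: luciferase driven by Gal4-ERK5 fusion binding five Gal4 sites before minimal TATA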); conditions: HeLa Gal4-ERK5 transactivation, 18 h, at 5 µM, stronger effect = higher value
# Chain of Mitogen-activated protein kinase 7 (Homo sapiens) (Q13164 whole entry, looked up, the tested form may be a part): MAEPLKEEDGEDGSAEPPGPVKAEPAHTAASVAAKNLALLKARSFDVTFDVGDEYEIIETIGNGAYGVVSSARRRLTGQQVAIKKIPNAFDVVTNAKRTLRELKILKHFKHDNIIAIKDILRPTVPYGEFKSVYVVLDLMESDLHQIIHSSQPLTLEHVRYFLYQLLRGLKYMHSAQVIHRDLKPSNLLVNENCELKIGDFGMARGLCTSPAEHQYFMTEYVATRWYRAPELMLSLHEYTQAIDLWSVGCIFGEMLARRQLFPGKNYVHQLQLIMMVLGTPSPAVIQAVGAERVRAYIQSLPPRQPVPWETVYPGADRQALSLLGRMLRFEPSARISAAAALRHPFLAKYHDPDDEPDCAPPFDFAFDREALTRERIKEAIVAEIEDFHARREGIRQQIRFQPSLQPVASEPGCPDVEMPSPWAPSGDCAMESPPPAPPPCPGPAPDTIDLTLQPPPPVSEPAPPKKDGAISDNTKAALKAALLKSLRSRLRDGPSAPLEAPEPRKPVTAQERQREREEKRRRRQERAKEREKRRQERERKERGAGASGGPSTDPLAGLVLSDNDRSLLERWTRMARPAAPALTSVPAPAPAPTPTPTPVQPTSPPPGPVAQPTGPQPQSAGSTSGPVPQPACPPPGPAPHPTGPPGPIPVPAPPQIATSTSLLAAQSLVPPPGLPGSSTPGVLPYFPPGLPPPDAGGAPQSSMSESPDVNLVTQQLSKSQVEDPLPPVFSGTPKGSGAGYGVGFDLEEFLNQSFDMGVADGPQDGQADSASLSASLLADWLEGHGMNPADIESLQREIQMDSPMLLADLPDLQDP
# [20] = measured here: epithelial PC-3E GFP cell survival
# [21] = measured here: mesenchymal TEM4-18 mCherry cell survival
# [22] = measured here: relative caspase fold change +Dox/-Dox
# [23] = measured here: total cells with miR-34 induction, stronger effect = lower value
# [24] = measured here: total cells without miR-34 induction
compound,measurement,setting,value
Oc1cccc2cccnc12,score,[1],0.03
same,cytochrome c release ratio,[2],0.94
same,inhibition of aggregation,[3],83.3%
same,parasite load remaining,[4],64.5% (inactive) and 25.4% (inactive)
same,viability,[4],53.5% and 57.1%
same,nuclear beta-catenin stimulation,[5]; at 10 µM,6.4% (inactive)
same,nuclear beta-catenin stimulation,"[5]; stimulation, at 2 µM",0.8%
same,insulin secretion stimulation,[6],-1% (inactive)
same,viability decrease,[7],-3.1% (inactive)
same,tube area decrease,[8],-4.7% (inactive)
same,GLP1 secretion stimulation,[9],81.5% (active)
same,inhibition of viability,[10],8.1% (inactive)
same,viability decrease (inhibition),[11],68.4% (active)
same,viability decrease (inhibition),[12],53.9% (active)
same,red/green cell ratio (normalised),[13],1.03 (inactive)
same,normalised cell number,[13]; [20],0.9
same,normalised cell number,[13]; [21],0.93
same,activity remaining,[14],111% (inactive)
same,fold change,[15]; stronger effect = lower value,0.857 (inactive)
same,fold change,[15]; [22],0.864
same,cell count,[15]; [23],8140
same,cell count,[15]; [24],9500
same,remaining NAD,[16],10 nM (inactive)
NP(N)(=O)NC(=O)c1ccc(F)cc1,nuclear beta-catenin stimulation,[5]; at 10 µM,0.1% (inactive)
same,nuclear beta-catenin stimulation,"[5]; stimulation, at 2 µM",0.9%
same,insulin secretion stimulation,[6],-0.7% (inactive)
same,viability decrease,[7],-1.25% (inactive)
same,tube area decrease,[8],-20.9% (inactive)
same,GLP1 secretion stimulation,[9],1.1% (inactive)
same,inhibition of viability,[10],-0.3% (inactive)
same,viability decrease (inhibition),[11],31.5% (inactive)
same,viability decrease (inhibition),[12],6.6% (inactive)
same,red/green cell ratio (normalised),[13],0.99 (inactive)
same,normalised cell number,[13]; [20],0.92
same,normalised cell number,[13]; [21],0.91
same,fold change,[15]; stronger effect = lower value,0.935 (inactive) and 0.913 (inactive)
same,fold change,[15]; [22],0.958 and 0.851
same,cell count,[15]; [23],8980 and 8200
same,cell count,[15]; [24],9600 and 8990
same,remaining NAD,[16],10 nM (inactive)
same,z-score,[17],-0.31 (inactive)
O=C1C2CC=CCC2C(=O)N1SC(Cl)(Cl)Cl (configuration not stated),nuclear beta-catenin stimulation,[5]; at 10 µM,14.9% (active)
same,nuclear beta-catenin stimulation,"[5]; stimulation, at 2 µM",44.5%
same,insulin secretion stimulation,[6],0.6% (inactive)
same,viability decrease,[7],98.9% (active)
same,tube area decrease,[8],108% (active)
same,GLP1 secretion stimulation,[9],0.3% (inactive)
same,inhibition of viability,[10],99.3% (active)
same,viability decrease (inhibition),[11],102% (active)
same,viability decrease (inhibition),[12],102% (active)
same,red/green cell ratio (normalised),"[13]; counts scaled to control wells, 1 = unselective",1.09 (inactive)
same,normalised cell number,[13]; [20],1.03
same,normalised cell number,[13]; [21],1.13
Oc1cc(Cl)ccc1Oc1ccc(Cl)cc1Cl,parasite load remaining,[4],-1.97% (inactive) and 16.2% (inactive)
same,viability,[4],75.8% and 88.8%
same,nuclear beta-catenin stimulation,[5]; at 10 µM,1.1% (inactive)
same,nuclear beta-catenin stimulation,"[5]; stimulation, at 2 µM",0.7%
same,insulin secretion stimulation,[6],1.4% (inactive)
same,viability decrease,[7],48.8% (inactive)
same,tube area decrease,[8],104% (active)
same,GLP1 secretion stimulation,[9],26.8% (active)
same,inhibition of viability,[10],95% (active)
same,viability decrease (inhibition),[11],112% (active)
same,viability decrease (inhibition),[12],51.4% (active)
same,red/green cell ratio (normalised),[13],0.82 (inactive)
same,normalised cell number,[13]; [20],1.03
same,normalised cell number,[13]; [21],0.84
same,activity remaining,[14],106% (inactive)
same,fold change,[15]; stronger effect = lower value,1.03 (inactive) and 0.888 (inactive)
same,fold change,[15]; [22],2.38 and 7.01
same,cell count,[15]; [23],7170 and 12100
same,cell count,[15]; [24],6950 and 13600
same,z-score,"[18]; MELAS cybrid survival, CellTiter-Glo 48 h, stronger effect = higher value",-0.777 (inactive)
same,z-score,"[18]; Rieske KO mouse fibroblast survival, CellTiter-Glo 72 h",-0.145
same,remaining NAD,[16],10 nM (inactive)
same,luciferase signal,[19],48 AU (inactive)
same,z-score,[17],-1.48 (inactive)
